# Test results as given in PubChem BioAssay AID504329 (Southern Research Specialized Biocontainment Screening …, 2011).
# Among all 340,000 compounds or so, about 1,000 (0.29%) were called active. Only a sample is shown. Entries with a potency or affinity are not part of this list. Values without a mark were called inactive. Cut-off read from the data, not from the text of the source: inconclusive = inhibition above about 27% without an active follow-up result; inactive = below that.
# Test: H1N1 influenza NS1A inhibitors, functional cell based assay (AID 504329)
# Conditions: percent inhibition, at 12.5 µM, active compounds read high
row,SMILES,inhibition [%]
1,COc1ccc(NC(=O)CC2(CC(=O)N3CCOCC3)CCCC2)cc1Cl,-1.17
2,CC1CC(C)CN(S(=O)(=O)c2ccc(C(=O)Nc3nnc(C4CC4)o3)cc2)C1 (stereo not drawn),-2.79
3,CC(C)(C)NC(=O)C(c1ccccc1F)N(Cc1ccco1)C(=O)c1csnn1 (stereo not drawn),-1.84
4,O=C(O)C(c1ccccc1)N1C(=O)/C(=C\c2ccc(O)c(O)c2)SC1=S (stereo not drawn),10.8
5,COc1ccc([N+](=O)[O-])cc1/C=N/Nc1nn[nH]n1,-3.63
6,C(=N\Nc1nc2ccccc2[nH]1)/c1ccc2ncccc2c1,-2.83
7,Oc1ccccc1/C=N/Nc1nn[nH]n1,-4.08
8,COc1ccc(O)c(/C=N/Nc2nc3ccccc3[nH]2)c1,-13.2
9,Cc1nc2ccc(C(=O)N/N=C/c3cc([N+](=O)[O-])ccc3O)cc2[nH]1,19
10,Cc1ccccc1/C=N/Nc1nc2ccccc2[nH]1,-2.18
11,O=S1(=O)N=C(N/N=C/c2cccs2)c2ccccc21,3.71
12,O=S1(=O)N=C(N/N=C/c2ccco2)c2ccccc21,-20
13,Cc1ccc(C(=O)N2CCN(c3ccccc3Cl)CC2)cc1[N+](=O)[O-],-8.39
14,COCCn1c(-c2ccc(SC)cc2)nc2c1c(=O)[nH]c(=O)n2CC(C)C,6.85
15,Cc1ccc(C)c(OC(C)C(=O)Nc2nccs2)c1 (stereo not drawn),-0.26
16,Cc1ccc(S(=O)(=O)N[C@H](C(=O)OCC(=O)NC(=O)Nc2ccc3c(c2)OCCO3)C(C)C)cc1,-8.36
17,CC(=O)Nc1ccc(NC(=O)C(C)OC(=O)C(C)SCC(=O)Nc2ccc(C)cc2)cc1 (stereo not drawn),-10.9
18,N#Cc1ccccc1S(=O)(=O)N1CCN(CC(=O)Nc2ccccc2C(=O)NC2CC2)CC1,-1.3
19,Fc1ccc(-c2csc(-c3ccccn3)n2)cc1F,-3.95
20,Cc1ccc2ccc3cccc4ccc1c2c34,-18.9
21,COc1cnc(-c2ccccn2)nc1Sc1ccc(F)cc1,6.63
22,O=[N+]([O-])c1ccc(NN=Cc2cc(Br)ccc2O)nc1,6.5
23,O=[N+]([O-])c1cc(Cl)cc(/C=N/Nc2nc3ccccc3s2)c1O,3.56
24,O=[N+]([O-])c1cccc(/C=N/NC2=NS(=O)(=O)c3ccccc32)c1,-4.67

row,SMILES,inhibition [%]
1,O=[N+]([O-])c1ccc(/C=N/NC2=NS(=O)(=O)c3ccccc32)cc1,1.07
2,O=[N+]([O-])c1ccc(O)c(/C=N/Nc2ccccc2Cl)c1,-14.4
3,O=[N+]([O-])c1ccc(/C=N/Nc2ccccn2)cc1,-3.42
4,O=[N+]([O-])c1ccc(Cl)cc1C=NNc1ccccn1,-1.7
5,O=[N+]([O-])c1cccc(/C=N/Nc2ccccn2)c1,0.08
6,O=C(NCCc1ccc2c(c1)OCCO2)c1ccc([N+](=O)[O-])cc1Cl,-0.08
7,O=C(CSc1nnnn1-c1ccc2c(c1)OCO2)NCc1ccccc1,0.06
8,CCCCOc1c(Br)cc(CNCCCN2CCOCC2)cc1OC,1.13
9,Cc1ccc(CNc2cc(C(=O)O)ccc2C)s1,14.2
10,O=C(NCc1ccccc1F)C1CCCN1S(=O)(=O)c1ccc(F)cc1 (stereo not drawn),4.5
11,O=C(O)c1cccc(NC(=O)c2ccccc2NC(=O)c2ccco2)c1,-7.51
12,CN(C)/C=C(\C(=O)c1cccc(Cl)c1)c1nnnn1-c1ccccc1,-1.13
13,N=C(N)c1ccc(N)cc1,2.89
14,Nc1ccc(C(=O)C(=O)c2ccc(N)cc2)cc1,1.62
15,CCOC(=O)c1cc(CC)sc1NC(=O)CC1SC(N)=NC1=O (stereo not drawn),-8.66
16,Cc1ccc(S(=O)(=O)Cn2nnnc2C(CC(C)C)N2CCN(C3CCCC3)CC2)cc1 (stereo not drawn),-5.05
17,COc1ccc(C(=O)N/N=C(\Cc2ncc[nH]2)c2ccccc2)cc1,1.55
18,COc1cc(C(=O)N/N=C(\Cc2ncc[nH]2)c2ccccc2)cc(OC)c1OC,-5.85
19,CN(CC(=O)Nc1ccccc1Cl)C(=O)COC(=O)c1ccc(-c2ccc(O)cc2)cc1,-4.29
20,CCC(=O)Nc1ccc(C(=O)N/N=C/c2c(C)[nH]c3ccccc23)cc1,10.2
21,CC(CNC(=O)c1cc(COc2c(F)cccc2F)on1)Oc1cccnc1 (stereo not drawn),5.51
22,O=C(NNC(=S)NC(=O)c1cccnc1)c1ccc(Cl)cc1,-8.92
23,O=C(NNC(=S)NC(=O)c1ccc(F)cc1)c1ccncc1,-6.57
24,O=C(NNC(=O)c1cnccn1)c1ccc(Cl)cc1,-1.07

row,SMILES,inhibition [%]
1,COc1ccc(/C=C/C(=O)NC(=S)NNC(=O)c2cnccn2)cc1,22
2,O=C(/C=C/c1ccccc1)NC(=S)NNC(=O)c1cccnc1,11.7
3,O=C(NNC(=S)NC(=O)c1cccnc1)c1ccc(F)cc1,3.02
4,CSc1nsc(SCC(=O)N2CCCc3ccccc32)n1,-4.75
5,COc1ccc(NC(C)=O)c2nc(C)c(C)nc12,2.97
6,CC1(C)OC(c2ccccc2)=C/C(=C/C=Nc2ccccc2)O1,-14.7
7,CC1(C)OC(c2ccccc2)=C/C(=C/C=C2C(=O)NC(=O)NC2=O)O1,22.3
8,CCN(CC)C(=O)Oc1cc(=O)n2c3c(cccc13)CCC2,2.43
9,Cc1cc(C(=O)Nc2ccc3c(c2)OCO3)no1,6.49
10,O=C(COc1ccc(Cl)cc1Br)OCC(=O)c1ccc[nH]1,-4.26
11,COc1cc(C2SCC(=O)Nc3c2c(=O)[nH]n3C2CCCCCC2)cc(OC)c1OC (stereo not drawn),3.42
12,N#Cc1ccccc1OCC(=O)Nc1ccccc1C(=O)NC1CC1,-6.65
13,CCOC(=O)c1c(C)[nH]c(C(=O)N/N=C\c2ccccc2O)c1C,0.86
14,Cc1cc(C)n(CC(=O)N/N=C/c2cccc([N+](=O)[O-])c2)n1,4.33
15,Cc1cc(C)n(CC(=O)N/N=C/c2cc(Br)cc([N+](=O)[O-])c2O)n1,15.4
16,O=C(Cn1nc2ccccc2n1)N/N=C/c1cc(Cl)cc([N+](=O)[O-])c1O,17.6
17,COc1cc([N+](=O)[O-])cc(/C=N/NC(=O)Cn2nc(C)cc2C)c1O,-28.6
18,CCOC(=O)c1c(C)[nH]c(C(=O)N/N=C\c2ccccc2Cl)c1C,1.32
19,O=C(Cn1nnc(-c2ccccc2)n1)N/N=C/c1cc([N+](=O)[O-])ccc1O,0.1
20,COc1cc([N+](=O)[O-])cc(/C=N/NC(=O)Cn2nccc2C)c1O,13.5
21,COc1ccc(NC(=S)N(CCO)Cc2ccccc2)cc1,1.27
22,CN(C(=O)c1cncc(Br)c1)C1C2CC3CC(C2)CC1C3 (stereo not drawn),0.5
23,O=C(COC(=O)C1CCC1)Nc1cc(S(=O)(=O)N2CCCCC2)ccc1Cl,3.86
24,O=C(c1cc(C2CC2)nn1-c1ccccc1)N1CCN(c2ncc(C(F)(F)F)cc2Cl)CC1,-6.87

row,SMILES,inhibition [%]
1,CCc1ccccc1NCC(=O)Nc1ccccc1C(=O)OC,-3.34
2,Cc1c(C)c2ccc(OCC(=O)c3ccccc3)cc2oc1=O,-16.6
3,CC(=O)Nc1ccc(S(=O)(=O)N2CCN(CCc3ccccc3)CC2)cc1,0.26
4,Nc1ccccc1N=Cc1c(O)n(CCC2=CCCCC2)c(=O)[nH]c1=O,-8.66
5,COC(CNC(=O)C1CCCN(S(=O)(=O)c2c(C)noc2/C=C/c2cccs2)C1)OC (stereo not drawn),9.65
6,O=C(OCc1ccccc1)N1CCC2CC1c1cc(-c3ccccc3)ccc12 (stereo not drawn),-8.29
7,CCOc1cccc(CN2CCCC(CNC(=O)c3cccc(OC)c3OC)C2)c1 (stereo not drawn),0.84
8,COc1ccc(CCNC(=O)COC(=O)c2cc(S(=O)(=O)N3CCCC3)ccc2O)cc1,-7.2
9,C=CCCN(C(C(=O)OC)C(C)C)S(=O)(=O)c1ccccc1Br (stereo not drawn),-12.7
10,O=C(N/N=C/c1cc([N+](=O)[O-])ccc1O)Nc1ccccc1,-0.02
11,Cc1ccc(C)c(NC(=O)CCC(=O)N/N=C/c2cc([N+](=O)[O-])ccc2O)c1,8.85
12,Cc1ccccc1NC(=O)CCC(=O)N/N=C/c1cc([N+](=O)[O-])ccc1O,10.1
13,COc1ccc(Br)cc1/C=N/NC(=O)Cn1nnnc1N,0.27
14,Cc1ccc(NC(=O)CCC(=O)N/N=C/c2cc([N+](=O)[O-])ccc2O)cc1,-7.13
15,O=C(N/N=C/c1cc([N+](=O)[O-])ccc1O)C1CC1,4.39
16,Nc1nnnn1CC(=O)N/N=C/c1cc([N+](=O)[O-])ccc1Cl,-6.51
17,CN1CCN(CCC(=O)N/N=C/c2cc([N+](=O)[O-])ccc2OC(F)F)CC1,-8.9
18,Cc1cc(C)c2c(c1)-c1c(ssc1=S)C(C)(C)N2C(=O)CSc1nncn1C,9.33
19,O=c1[nH]c(=O)n(Cc2ccco2)c(O)c1/C=N/N1CCCCCC1,12.8
20,CCN(CC(=O)Nc1c(F)cccc1F)C(=O)CSCc1c(C)noc1C,-12.8
21,COCCn1c(C)cc(C(=O)COC(=O)CNC(=O)c2ccccc2)c1C,4.38
